In PubChem BioAssay:
Values joined by “and” are separate entries in the source; they are usually repeats but may differ in a detail not shown here. Equal values may be shown once. Active and inactive are the calls of the source.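 How the source made its calls, unless noted: active means normalized viability below 100% at a tested concentration; inactive means the rest.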

Legend:
[1] = stimulators of nuclear beta-catenin in C2C12, primary screen, imaging, WNT3A-conditioned medium, mouse C2C12, NPC library (AID 1117326; in the data active means nuclear beta-catenin stimulation mostly above about 4.2%, no sharp cut-off; inactive means mostly below about 10%); details: stronger effect = higher value
[2] = stimulators of insulin release from INS-1E, primary screen, cell-based, 5 mM glucose, NPC library (AID 1117329;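 active means compound raises insulin release from rat beta cells at 5 mM glucose, no numeric limit stated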); details: rat INS-1E insulin secretion, at 10 µM, stronger effect = higher value
[3] = growth inhibition of GSK3B-pretreated HCT116 cells – cell-based, CellTiter-Glo, 0.2 to 20 µM (AID 1117336;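 active means compounds lowering colon cancer cell viability after pretreatment blocking the GSK3B kinase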); details: HCT116 viability after GSK3B inhibitor, at 20 µM, stronger effect = higher value
[4] = inhibition of endothelial tube formation, primary screen, imaging, VEGF stimulated, CD31 staining, tube area, NPC library (AID 1117340;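 active means compound that reduces growth-factor-driven endothelial tube area in a mixed cell culture, no cutoff stated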); details: VEGF-stimulated ADSC/ECFC co-culture, at 10 µM, stronger effect = higher value
[5] = glucagon-like peptide 1 release enhancers, primary assay, NCI-H716 cell line, NPC library (AID 1117341;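 active means compound raises GLP1 secretion from the human gut endocrine cells, with no numeric limit stated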); details: NCI-H716 cells, at 10 µM, stronger effect = higher value
[6] = HCT116 colon cancer cell growth inhibition, primary screen, CellTiter-Glo luminescence, NPC library (AID 1117342;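 active means compounds that lower survival of HCT116 colon cancer cells in the luminescence readout, no numeric limit stated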); details: at 20 µM (top of the series)
[7] = CellTiter-Glo luminescent readout of SW480 viability loss, NPC library primary (AID 1117343;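 active means compounds that lower viability of the colon cancer cells in the luminescence readout, with no numeric limit stated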); details: CellTiter-Glo luminescence; at 20 µM (top of the series)
[8] = decreased DLD-1 cellular survival, CellTiter-Glo luminescent readout, NPC compound collection, primary HTS (AID 1117346;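 active means compounds that lower survival of DLD-1 colon cancer cells in the luminescence readout, no cutoff given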); details: DLD-1 viability, CellTiter-Glo luminescence; at 20 µM (top of the series)
[9] = target: 6-phosphogluconate dehydrogenase, decarboxylating (Homo sapiens) (UniProt P52209); assay: 6PGD enzyme inhibitors, primary screen, biochemical, human, recombinant enzyme, NADPH absorbance (AID 1159550;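 active means at least 20% inhibition of 6-phosphogluconate dehydrogenase activity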); details: recombinant 6PGD, NADPH absorbance 341 nm; at 10 µM; stronger effect = higher value
6-phosphogluconate dehydrogenase, decarboxylating (Homo sapiens), sequence (P52209 whole entry, looked up): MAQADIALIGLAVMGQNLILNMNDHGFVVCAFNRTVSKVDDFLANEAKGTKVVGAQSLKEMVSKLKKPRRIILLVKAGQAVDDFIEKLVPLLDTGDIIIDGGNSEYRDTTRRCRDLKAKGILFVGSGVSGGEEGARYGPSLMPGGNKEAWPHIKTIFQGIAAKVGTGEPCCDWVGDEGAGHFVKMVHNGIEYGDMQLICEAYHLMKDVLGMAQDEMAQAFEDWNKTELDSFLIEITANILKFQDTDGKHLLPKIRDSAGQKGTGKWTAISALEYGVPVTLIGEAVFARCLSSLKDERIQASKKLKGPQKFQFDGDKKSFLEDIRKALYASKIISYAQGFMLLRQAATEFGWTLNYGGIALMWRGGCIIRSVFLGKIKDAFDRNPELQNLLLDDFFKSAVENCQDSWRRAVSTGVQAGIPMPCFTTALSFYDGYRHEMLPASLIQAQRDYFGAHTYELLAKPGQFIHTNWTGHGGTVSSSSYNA

[10] = differential killing of epithelial or mesenchymal cells, primary screen, imaging, PC-3E GFP, TEM4-18 mCherry, co-culture (AID 1345086;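 active means compounds killing one labelled cell type while sparing the other, by normalised counts and ratio limits, not self-fluorescent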;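 on all read-outs here: cells exposed to compound for 72 h before imaging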;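 on red/green cell ratio (normalised): normalised mesenchymal count divided by normalised epithelial count so high means epithelial killing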); details: imaging cell counts, at 1 µM; for red/green cell ratio (normalised): actives lie on both sides, counts scaled to control wells, 1 = unselective
[11] = survival rescue of mitochondrial mutant cells in low glucose, primary screen, MELAS cybrids, Rieske KO mouse fibroblasts, CellTiter-Glo (AID 1508586;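 active means mean z-score across replicates of 1.96 or higher in either the MELAS or the Rieske mutant cell line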;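 further: z relative to plate mean and SD of compound and empty wells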)
[12] = ovarian cancer cell viability with rucaparib, profiling panel, oncology-focused library, rucaparib conditional (AID 1508598); details: patient-derived ovarian cancer cells, CellTiter-Glo viability, 144 h, stronger effect = lower value
F380Y = assay: modulators of BK channel variants, profiling panel, selectivity assay, cell-based, U2OS BacMam, thallium flux, beta subunits (AID 1259406;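 active means thallium flux through the channel raised or lowered by more than 3 SD from vehicle-only wells, actives on both sides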;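 further: initial slope of Thallos dye fluorescence rise after thallium is added; log ratio against the mean of 0.3% DMSO vehicle wells on the same plate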); details: at 30 µM
F380Y/beta1 = assay: as above; details: at 30 µM
F380Y/beta2Delta = assay: as above; details: at 30 µM
F380Y/beta4 = assay: as above; details: at 30 µM
[13] = target: Calcium-activated potassium channel subunit alpha-1 (Homo sapiens) + Leucine-rich repeat-containing protein 26 (Homo sapiens) (UniProt Q12791+Q2I0M4); assay: as above; details: F380Y/Slo1WT/gamma1, at 30 µM
Calcium-activated potassium channel subunit alpha-1 (Homo sapiens) + Leucine-rich repeat-containing protein 26 (Homo sapiens), sequence (Q2I0M4 whole entry, looked up, one chain of several): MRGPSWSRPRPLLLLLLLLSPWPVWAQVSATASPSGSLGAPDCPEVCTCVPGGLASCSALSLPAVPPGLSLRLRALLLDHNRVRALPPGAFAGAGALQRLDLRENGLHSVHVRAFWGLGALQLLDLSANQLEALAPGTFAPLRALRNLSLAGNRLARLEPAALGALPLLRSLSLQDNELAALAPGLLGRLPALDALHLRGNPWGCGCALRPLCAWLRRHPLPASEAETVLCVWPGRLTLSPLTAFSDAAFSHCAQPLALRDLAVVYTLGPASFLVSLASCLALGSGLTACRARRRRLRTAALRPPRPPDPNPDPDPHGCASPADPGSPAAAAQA

R275C = assay: as above; details: at 30 µM
R275C/beta1 = assay: as above; details: at 30 µM
[14] = measured here: epithelial PC-3E GFP cell survival
[15] = measured here: mesenchymal TEM4-18 mCherry cell survival
[16] = MELAS cybrid survival, CellTiter-Glo 48 h, stronger effect = higher value
[17] = Rieske KO mouse fibroblast survival, CellTiter-Glo 72 h

CC1=C(/C=C/C(C)=C/C=C/C(C)=C/C(=O)O)C(C)(C)CCC1
0.0426 and 0.864: z-score [11, 17]
inactive: nuclear beta-catenin stimulation ([1]; at 10 µM) 8.6% | insulin secretion stimulation [2] 1.8% | tube area decrease [4] -33.9% | GLP1 secretion stimulation [5] 14.4% | inhibition [9] -0.523% | red/green cell ratio (normalised) [10] 0.69 | z-score [11, 16] -0.0661 and 0.992 | viability ([12]; at 0.000305 µM, OCI-C5x cells, with rucaparib 10 µM, 100% = cells with rucaparib alone) 106% | viability ([12]; at 0.000305 µM, OCI-C5x cells, without rucaparib) 135% | viability ([12]; at 0.000305 µM, OCI-P5x cells, with rucaparib 20 µM, 100% = cells with rucaparib alone) 102% | viability ([12]; at 0.000305 µM, OCI-P5x cells, without rucaparib) 120% | viability ([12]; at 0.00122 µM, OCI-C5x cells, with rucaparib 10 µM, 100% = cells with rucaparib alone) 106% | viability ([12]; at 0.00122 µM, OCI-C5x cells, without rucaparib) 121% | viability ([12]; at 0.00122 µM, OCI-P5x cells, with rucaparib 20 µM, 100% = cells with rucaparib alone) 105% | viability ([12]; at 0.00122 µM, OCI-P5x cells, without rucaparib) 119% | viability ([12]; at 0.00488 µM, OCI-C5x cells, with rucaparib 10 µM, 100% = cells with rucaparib alone) 124% | viability ([12]; at 0.00488 µM, OCI-C5x cells, without rucaparib) 115% | viability ([12]; at 0.00488 µM, OCI-P5x cells, with rucaparib 20 µM, 100% = cells with rucaparib alone) 108% | viability ([12]; at 0.00488 µM, OCI-P5x cells, without rucaparib) 120% | viability ([12]; at 0.0195 µM, OCI-C5x cells, with rucaparib 10 µM, 100% = cells with rucaparib alone) 106% | viability ([12]; at 0.0195 µM, OCI-C5x cells, without rucaparib) 111% | viability ([12]; at 0.0195 µM, OCI-P5x cells, with rucaparib 20 µM, 100% = cells with rucaparib alone) 104% | viability ([12]; at 0.0195 µM, OCI-P5x cells, without rucaparib) 115% | viability ([12]; at 0.0781 µM, OCI-C5x cells, with rucaparib 10 µM, 100% = cells with rucaparib alone) 103% | viability ([12]; at 0.0781 µM, OCI-C5x cells, without rucaparib) 122% | viability ([12]; at 0.0781 µM, OCI-P5x cells, with rucaparib 20 µM, 100% = cells with rucaparib alone) 101% | viability ([12]; at 0.0781 µM, OCI-P5x cells, without rucaparib) 115% | viability ([12]; at 0.313 µM, OCI-C5x cells, with rucaparib 10 µM, 100% = cells with rucaparib alone) 103% | viability ([12]; at 0.313 µM, OCI-C5x cells, without rucaparib) 114% | viability ([12]; at 0.313 µM, OCI-P5x cells, without rucaparib) 109% | viability ([12]; at 1.25 µM, OCI-C5x cells, with rucaparib 10 µM, 100% = cells with rucaparib alone) 101% | viability ([12]; at 1.25 µM, OCI-C5x cells, without rucaparib) 115% | viability ([12]; at 1.25 µM, OCI-P5x cells, without rucaparib) 105% | viability ([12]; at 5 µM, OCI-C5x cells, with rucaparib 10 µM, 100% = cells with rucaparib alone) 101% | viability ([12]; at 5 µM, OCI-C5x cells, without rucaparib) 104% | log fold change Tl+ flux (F380Y) 0.0395 | log fold change Tl+ flux (F380Y/beta1) 0.0141 | log fold change Tl+ flux (F380Y/beta2Delta) -0.0201 | log fold change Tl+ flux (F380Y/beta4) 0.0201 | log fold change Tl+ flux [13] 0.0114 | log fold change Tl+ flux (R275C) 0.0107 | log fold change Tl+ flux (R275C/beta1) 0.0531
8.1%: nuclear beta-catenin stimulation ([1]; stimulation, at 2 µM)
1.34: normalised cell number [10, 14]
0.93: normalised cell number [10, 15]
active: viability decrease [3] 102% | inhibition of viability [6] 102% | viability decrease (inhibition) [7] 142% | viability decrease (inhibition) [8] 104% | viability ([12]; at 0.313 µM, OCI-P5x cells, with rucaparib 20 µM, 100% = cells with rucaparib alone) 98.8% | viability ([12]; at 1.25 µM, OCI-P5x cells, with rucaparib 20 µM, 100% = cells with rucaparib alone) 92.2% | viability ([12]; at 5 µM, OCI-P5x cells, with rucaparib 20 µM, 100% = cells with rucaparib alone) 93.6% | viability ([12]; at 5 µM, OCI-P5x cells, without rucaparib) 99.6%

N[C@@H]1CONC1=O
inactive: nuclear beta-catenin stimulation ([1]; at 10 µM) 0.4% | insulin secretion stimulation [2] 1.4% | viability decrease [3] -9.9% | tube area decrease [4] 3.2% | GLP1 secretion stimulation [5] -0.7% | inhibition of viability [6] 8.67% | viability decrease (inhibition) [7] -6.2% | viability decrease (inhibition) [8] -14.1% | inhibition [9] 6.28% | red/green cell ratio (normalised) [10] 1.34 | z-score [11, 16] 0.819 | log fold change Tl+ flux (F380Y) 0.0411 and -0.0245 | log fold change Tl+ flux (F380Y/beta1) 0.0612 | log fold change Tl+ flux (F380Y/beta2Delta) -0.00859 and -0.0479 | log fold change Tl+ flux (F380Y/beta4) 0.0351 | log fold change Tl+ flux [13] -0.0244 and 0.0135 | log fold change Tl+ flux (R275C) -0.00755 and 0.0374 | log fold change Tl+ flux (R275C/beta1) 0.00647 and 0.0301
0.724: z-score [11, 17]
3.4%: nuclear beta-catenin stimulation ([1]; stimulation, at 2 µM)
1.27: normalised cell number [10, 14]
1.71: normalised cell number [10, 15]
